# Results as given in PubChem BioAssay (NCI).
# About 83,000 compounds went through this panel and 20% of them were active in at least one assay; those are over-represented in the sample as a whole.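 A percent growth of 40 corresponds to 60% growth inhibition; 0 means no net growth; -100 means all cells died. Active threshold: below 10.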 Unmarked numbers belong to inactive results. The source made the active and inactive calls.
# Key:
# Test in all cases: NCI-60 one-dose screen, 48 h (100 = growth as untreated, 0 = no growth, -100 = all killed)
# Conditions in all cases: 10 µM unless noted
# HCT-15 colon = tested on: HCT-15 colon
# HT29 colon = tested on: HT29 colon
# SNB-75 CNS = tested on: SNB-75 CNS
# SNB-19 CNS = tested on: SNB-19 CNS
# U251 CNS = tested on: U251 CNS
# PC-3 prostate = tested on: PC-3 prostate
# SK-MEL-5 melanoma = tested on: SK-MEL-5 melanoma
# UACC-62 melanoma = tested on: UACC-62 melanoma
# LOX IMVI melanoma = tested on: LOX IMVI melanoma
# SK-MEL-28 melanoma = tested on: SK-MEL-28 melanoma
# SK-MEL-2 melanoma = tested on: SK-MEL-2 melanoma
# EKVX NSCLC = tested on: EKVX NSCLC
# SN12C renal = tested on: SN12C renal
# UO-31 renal = tested on: UO-31 renal
# TK-10 renal = tested on: TK-10 renal
# ACHN renal = tested on: ACHN renal
# CAKI-1 renal = tested on: CAKI-1 renal
# A498 renal = tested on: A498 renal
# CCRF-CEM leukemia = tested on: CCRF-CEM leukemia
# MOLT-4 leukemia = tested on: MOLT-4 leukemia
SMILES,growth (HCT-15 colon),growth (HT29 colon),growth (SNB-75 CNS),growth (SNB-19 CNS),growth (U251 CNS),growth (PC-3 prostate),growth (SK-MEL-5 melanoma),growth (UACC-62 melanoma),growth (LOX IMVI melanoma),growth (SK-MEL-28 melanoma),growth (SK-MEL-2 melanoma),growth (EKVX NSCLC),growth (SN12C renal),growth (UO-31 renal),growth (TK-10 renal),growth (ACHN renal),growth (CAKI-1 renal),growth (A498 renal),growth (CCRF-CEM leukemia),growth (MOLT-4 leukemia)
NC(N)=Nc1ccc(Oc2cccc(Nc3cccc(C(F)(F)F)c3)c2)cn1,-64.9% (active),14.6%,33.5%,1.17% (active),-62.7% (active),-74.8% (active),31.4%,-16.2% (active),-90.3% (active),31.5%,64.8%,2.37% (active),-13.7% (active),42.8%,70%,37.8%,27.2%,18.1%,-9.05% (active),0.007% (active)
COc1c(N2CC3CCCNC3C2)c(F)cc2c(=O)c(C(=O)N/N=C/c3ccc(N(C)C)cc3)cn(C3CC3)c12 (stereo not given),16.4%,-12% (active),100%,78.3%,49%,60.4%,83.9%,100%,-22.6% (active),97.8%,114%,86.2%,65.5%,59.1%,122%,46.8%,90.3%,113%,29.6%,29.5%
CCN(CC)c1cn(-c2ccc(S(N)(=O)=O)cc2)nn1,105%,97.9%,83%,102%,100%,101%,104%,94.9%,106%,105%,109%,105%,105%,91.8%,103%,106%,93.9%,83.4%,106%,97.7%
COc1cccc(O)c1/C=C(/C)c1ccc2c(OC)cccc2[o+]1,95.1%,118%,97.1%,103%,106%,97.5%,105%,93.7%,83.9%,101%,107%,96.5%,99.5%,79.7%,140%,98.9%,90.3%,95.7%,106%,107%
C#CCOC(=O)[C@@H]1CCCN1CC#C,85.7%,82.4%,77.8%,86.9%,81.4%,51.2%,90.2%,92.8%,77.7%,107%,98.2%,86.3%,92.6%,66.1%,96.2%,85.7%,76.3%,93.5%,81.9%,61.5%
COc1cc2oc(-c3cccc(NC(=O)c4cc(N)ccc4Cl)c3)cc(=O)c2c(OC)c1OC,85.7%,110%,101%,100%,101%,97.9%,75.3%,94.4%,87.1%,108%,110%,91.4%,100%,80.9%,98.3%,95%,87.9%,82.6%,64.9%,72.8%
O=C1Nc2ccccc2/C1=C/c1ccc(CO)n1-c1ccc(Cl)cc1,24%,26.7%,32.8%,66.1%,56.4%,53.5%,51.9%,33.9%,43.5%,57.7%,47.7%,63.6%,65.2%,59.2%,115%,56.1%,52.8%,35.4%,33%,26.7%
Nc1nc(N)c2c(n1)NC(c1ccc(Cl)cc1)CC(c1ccc(Nc3nc(NCCO)nc(N4CCOCC4)n3)cc1)=N2 (stereo not given),53.7%,57.2%,72.5%,87.4%,59.5%,64%,67.4%,89.9%,61.2%,83.5%,88.2%,89.8%,82.1%,84.4%,103%,93.7%,97.2%,90.6%,48.2%,45.5%
C=C1CC[C@@H]2[C@](C)(CO)[C@H](O)CC[C@@]2(C)[C@@H]1C/C(O)=C1\CCOC1=O,90.9%,96.5%,96.4%,97.9%,88.2%,99.7%,101%,88.9%,72.9%,108%,103%,102%,86.8%,99.4%,114%,101%,101%,94.4%,60.2%,104%
Nc1ccccc1NC(=O)c1ccc(NC(=O)C/C=C/c2cccnc2)cc1,30.2%,18.1%,44.6%,39.4%,21.5%,36.9%,12.3%,15%,20.3%,0.0488% (active),15.5%,61.3%,29.1%,17.6%,28.9%,47.1%,45.1%,-16.4% (active),22.5%,31.1%
CS(=O)(=O)Nc1cc(-c2ccc3ncc(C#N)c(NCc4cccc(F)c4)c3c2)cnc1Cl,5.75% (active),9.57% (active),45.7%,11.9%,10.3%,4.17% (active),-96.6% (active),-20.2% (active),-55% (active),4.56% (active),-63.4% (active),-7.05% (active),15.4%,2.87% (active),-11% (active),10.1%,4.52% (active),-48.9% (active),15.1%,-10.6% (active)
COc1ccc(CCOc2cc3c(cc2OC)CCN(C(=O)NCc2cocn2)C3c2ccc(C)cc2C)cc1 (stereo not given),5.53% (active),-2.64% (active),39.2%,22%,5.74% (active),20.1%,-43.2% (active),24%,1.85% (active),38.7%,-7.32% (active),39.7%,19.7%,24.7%,49.8%,18.5%,13.2%,-2.94% (active),26.4%,21.8%
O=C(c1ccc(O)c(C(=O)N2Cc3ccc(OCCC[P+](c4ccccc4)(c4ccccc4)c4ccccc4)cc3C2)c1)N1Cc2cccc(F)c2C1,97.6%,101%,95.4%,38.1%,56.8%,78.9%,29.3%,45.5%,67.1%,58%,65.2%,70.3%,88.6%,80.6%,100%,101%,93.1%,85.7%,57.4%,108%
COc1cc2c(cc1OC)C(Sc1ccc(C)cc1)c1c(nc(N)c(C#N)c1N)O2 (stereo not given),-74.3% (active),-21.2% (active),29%,-68.9% (active),-69.9% (active),-71.1% (active),-94.6% (active),-45% (active),-90.5% (active),-80.3% (active),-20% (active),-84.3% (active),-64.3% (active),-99.7% (active),-63.6% (active),-95.8% (active),-62.9% (active),-54.7% (active),2.14% (active),-9.07% (active)
Clc1cccc(/C=N/Nc2nc(N/N=C/c3cccc(Cl)c3Cl)nc(N3CCCCC3)n2)c1Cl,65.5%,84.3%,104%,95.4%,52.9%,70.1%,94.2%,89.8%,68.3%,97.7%,114%,89%,80.7%,93.2%,91.2%,83.7%,84.1%,92.5%,71.3%,84.3%
